Measurements reported in PubChem BioAssay AID488890 (Southern Research Specialized Biocontainment Screening …, 2010).
The campaign covered roughly 320,000 compounds. About 1,300 (0.41%) were called active. About 3% were inconclusive and are not listed. No rule for the calls is given here. A selection follows. Entries with a potency or affinity are not part of this list.

Assay: growth inhibition of non-replicating M. tuberculosis (AID 488890);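 also: plate controls were DMSO cells for no effect and high antibiotic wells for full effect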
Conditions: Mycobacterium tuberculosis non-replicating, at 25 µM, stronger effect = higher value

SMILES	inhibition
CSc1nc(O)c(N=Nc2ccc(F)cc2F)c(=O)[nH]1	13.2%
CCSc1nnc(C(N)Cc2ccccc2)o1 (configuration not stated)	42.5%
O=C(CSc1nnc(CNC(=O)c2ccco2)o1)Nc1ccccc1	-9.27%
CCSc1nnc([C@@H](N)Cc2ccccc2)o1	4.66%
O=C(CSc1nnc(CNC(=O)c2ccco2)o1)c1ccccc1	17.8%
CN1CCN(c2ccc(NC(=O)COc3cccc4ccccc34)cc2)CC1	47.4%
COc1ccc(C2Sc3nncn3N2Cc2ccc(C#N)cc2)cc1 (configuration not stated)	0.03%
C[C@H](NC(=O)OCc1ccccc1)c1nnc([C@H](C)NC(=O)OCc2ccccc2)o1	4.86%
C[C@H](NC(=O)OCc1ccccc1)C(=O)NNC(=O)[C@H](C)NC(=O)OCc1ccccc1	2.12%
Cc1ccc(C(=O)NNC(=O)CCC(=O)Nc2cc(C)on2)cc1	3.14%
CCOCC(=O)Nc1ccc(OCc2ccccc2)cc1	17.7%
CC(C)NC(=O)COc1ccc(OCc2ccccc2)cc1	62.9%
Cc1nc(SCCc2ccccc2)[nH]c(=O)c1C	49.5%
CC1=C(C(=O)Nc2ccc(C)cc2C)C(c2ccc(C)o2)NC(=O)N1 (configuration not stated)	-0.04%
COc1cccc(C(=O)CN(C(=O)c2ccc(Cl)cc2Cl)N2C(=O)c3ccccc3C2=O)c1	-6.55%
O=C(O)c1ccc(CNCc2ccc(Cl)cc2)cc1	9.88%
Cn1cnc([N+](=O)[O-])c1Cl	-10.2%
Cc1cccc(Sc2c([N+](=O)[O-])ncn2C)c1	22.6%
N#Cc1ccc(OCC(=O)NCCN2CCOCC2)cc1	2.06%
CCOC(=O)C1(CCc2ccccc2)CCN(Cc2cnc(N(C)C)s2)CC1	3.68%
Clc1ccccc1CSc1nncn1NC/C=C/c1ccccc1	19.6%
CC(C(=O)NC1CCCc2ccccc21)N1C(=O)C2CCCCC2C1=O (configuration not stated)	-6.5%
COc1ccc(N2CCN(CCCNC(=O)Nc3ccccc3)CC2)cc1	38.1%

SMILES	inhibition
COc1ccc(NC(=O)NCCN2CCN(c3cccc(Cl)c3)CC2)cc1	31.4%
CC1(C)CC(=O)C2=C(C1)N(c1ccc(F)cc1)C(=O)C2(O)C(F)(F)F (configuration not stated)	-0.41%
Cc1cc(C(=O)Nn2cnc3ccccc3c2=O)ccc1[N+](=O)[O-]	-2.65%
Cn1c(=O)c([N+](=O)[O-])c(NCCc2ccccc2)c2ccccc21	30.3%
CC(C)c1c(C(=O)N/N=C/c2ccc(OCc3ccc(F)cc3)cc2)nnn1-c1nonc1N	1.61%
CCC(C(=O)c1ccc(O)cc1)c1ccccc1 (configuration not stated)	21.7%
CCOc1ccc(C(O)C(CN2CCOCC2)c2ccccc2)cc1 (configuration not stated)	-1.32%
CCCOc1ccc(C(=O)C(c2ccccc2)N2CCOCC2)cc1 (configuration not stated)	33.3%
CC(CN1CCCC1)OC(=O)C(c1ccccc1)c1ccccc1 (configuration not stated)	10.8%
CCCCOc1ccc(C(O)C(CN2CCCCC2)c2ccccc2)cc1 (configuration not stated)	12.8%
CCOc1ccc(C(=O)C(c2ccccc2)N2CCOCC2)cc1 (configuration not stated)	56.8%
CN(C)CC(c1ccccc1)c1ccccc1	-13.3%
CCOC(=O)C(CN1CCCC1)c1ccccc1 (configuration not stated)	4.41%
CCCCN(C(=O)Cc1ccc2c(c1)OCCO2)c1c(N)n(CCC)c(=O)[nH]c1=O	-17.1%
O=C(NCC(=O)N1CCN(C(c2ccccc2)c2ccccc2)CC1)c1ccc(Br)o1	13.5%
CCOc1ccc2nc(SCC(=O)N3CCN(C(=O)c4ccco4)CC3)sc2c1	28.7%
C/C(=N/NC(=O)c1cnccn1)c1ccncc1	-12.7%
Cc1nc(Cl)c(S(N)(=O)=O)c(C)c1Cl	-6.51%
CC(C)Sc1nc2[nH]ncc2c(=O)[nH]1	-7.65%
O=C(NCCO)c1ccc2c(c1)S(=O)(=O)c1ccccc1C2=O	-6.47%
Cc1ccc(S(=O)(=O)NC(=O)c2ccccc2F)cc1	-3.32%
CCCOc1cccc(C(=O)NCCNC(=O)c2ccco2)c1	-5.82%
N#Cc1ccccc1Cn1c(=O)n(CCC(=O)NCc2ccco2)c(=O)c2ccccc21	0.99%

SMILES	inhibition
CCC1(CC)C(=O)NN(c2ccccc2)C1=O	-21.9%
O=C(CCNC(=O)Cn1ccc2ccccc2c1=O)NCCN1CCc2ccccc2C1	19.7%
O=C(C1=NN[C@@H]2C(=O)N(c3cccc(C(F)(F)F)c3)C(=O)[C@H]12)c1ccc2ccccc2n1	-0.67%
COc1ccc(C(=O)C(c2ccccc2)N2CCOCC2)cc1 (configuration not stated)	18.6%
COc1ccc(C(O)(C2CCCCC2)C(CN2CCCC2)c2ccccc2)cc1 (configuration not stated)	47%
COc1ccc(C2C(C(=O)N3CCN(c4ccccc4)CC3)c3ccccc3C(=O)N2C)cc1 (configuration not stated)	16.5%
Cc1ccc(S(=O)(=O)N2CCCCC2C(=O)Nc2ccc(N(C)C)cc2)cc1 (configuration not stated)	20%
Cc1cc(Nc2ccccc2)n(-c2ccccc2)n1	6.71%
COc1cccc(OC)c1C(=O)Nc1cc(C)nn1-c1nc2ccccc2[nH]1	20.1%
Cc1cc(NC(=O)c2ccc(F)cc2F)n(-c2nc3ccccc3[nH]2)n1	14.7%
Cc1cc(NC(=O)c2c(F)cccc2F)n(-c2nc3ccccc3[nH]2)n1	76.6%
Cc1cc(NC(=O)c2ccccc2)n(-c2nc3ccccc3[nH]2)n1	49.6%
CCOC(=O)C(=O)Nc1cc(C)nn1-c1nc2ccccc2[nH]1	73.2%
Cc1cc(Nc2ccccc2)n(-c2ccc(Br)cc2)n1	66.6%
Cc1cc(NC(=O)c2cccs2)n(-c2nc3ccccc3[nH]2)n1	76.4%
Cc1ccsc1C(=O)N1CCC(N2CCC(C(=O)NCC3CCCO3)CC2)CC1 (configuration not stated)	1.59%
C[C@H](NC(=O)[C@@H]1CSC2c3ccccc3C(=O)N21)C(=O)NC1CCCC1 (some centres not stated)	-7.65%
CCc1ccc(OCC(=O)O/N=C(\N)c2ccncc2)cc1	35.7%
COc1ccc(N2CCN(CC(O)COCc3ccccc3)CC2)cc1 (configuration not stated)	-6.85%
Cc1cc(Nc2nc3ccccc3[nH]c2=O)n(-c2ccccc2)n1	3.53%
Cc1cc(NC(=O)CC#N)n(-c2nc3ccccc3[nH]2)n1	-8.39%
Cc1cc(F)ccc1NC(=O)c1cc(S(=O)(=O)N2CCCC2)cn1C	-14.1%
O=[N+]([O-])c1ccc(-c2nc(-c3ccncc3)no2)cc1	-0.83%

SMILES	inhibition
O=[N+]([O-])c1cccc(-c2nc(-c3ccncc3)no2)c1	1.9%
COc1ccc(Oc2cccc(Cl)c2CNC(=O)c2ccccc2C(=O)O)cc1	22.3%
CC1=Nc2ccccc2/C1=C/c1c(O)n(C)c(=O)[nH]c1=O	3.78%
CC1=Nc2ccccc2/C1=C/c1sc(=O)n(CC(=O)N2CCCC2)c1O	24%
COc1ccc(NC(=O)CN(C)C(=O)c2ccccc2Sc2ncnc3sc(C)c(C)c23)cc1	19.2%
CC(C)(C)C(=O)CN1C(=O)NC(c2ccccc2)(c2ccccc2)C1=O	0.55%
CCCCCOC(=O)C1=C(C)Nc2ncnn2C1c1cccs1 (configuration not stated)	21.8%
COc1ccc(CNC(=O)[C@H](C)NC(=O)[C@@H]2Cc3ccccc3CN2)cc1	1.37%
CCNC(=O)NC(=O)C(C)OC(=O)CCCc1nc2ccccc2s1 (configuration not stated)	65.1%
CC(OC(=O)CCCSc1nc2ccccc2s1)C(=O)NC(N)=O (configuration not stated)	68.6%
Cc1c(Cl)cccc1NC(=O)CSc1nncn1-c1cccnc1	2.49%
O=c1nc(-c2ccccc2)c2ccccc2[nH]1	-10.3%
O=c1cc(-c2ccccc2)[nH]c2ccccc12	14.9%
CC(C)CN(C(=O)Cn1nnc(-c2ccc(F)cc2)n1)C1CCS(=O)(=O)C1 (configuration not stated)	2.71%
CCOC(=O)c1cc(-c2cccc([N+](=O)[O-])c2)n[nH]1	-6.3%
CCOC(=O)c1c(-c2cccc([N+](=O)[O-])c2)csc1N	39.4%
COc1cccc(C(=O)Nc2ccc(-n3nncc3C(C)(C)C)cc2)c1	9.74%
COc1cccc(Oc2nnnn2-c2ccccc2)c1	6.02%
COc1cccc(-n2nnnc2SCC(=O)NC2CCCC2)c1	7.16%
C=C(C(=O)Oc1ccccc1C(C)(C)C)c1ccccc1	36.4%
COC(=O)c1ccc2c(=O)n(CCCCCC(=O)O)c(=O)[nH]c2c1	-11.8%
CC(NC(=O)CCC(=O)c1ccc(F)cc1)C1CC2CCC1C2 (configuration not stated)	11.8%
CC(NC(=O)COC(=O)c1ccccc1F)C1CC2CCC1C2 (configuration not stated)	71%

SMILES	inhibition
CC(NC(=O)c1cccc(S(=O)(=O)N(C)C)c1)C1CC2CCC1C2 (configuration not stated)	-2.47%
CC(NC(=O)c1ccc(F)cc1F)C1CC2CCC1C2 (configuration not stated)	77.7%
O=C(C1CCCN(S(=O)(=O)c2cccc3nsnc23)C1)N1CCN(c2ccccn2)CC1 (configuration not stated)	16.4%
CCCCN(C(=O)NCCCCCCNC(=O)N(CCCC)C1CCS(=O)(=O)C1)C1CCS(=O)(=O)C1 (configuration not stated)	-10.6%
COc1ccc(CC(=O)OCc2nnc(-c3ccccc3)o2)cc1	66.7%
COc1cccc(C(Nc2ccccn2)c2oc(CO)cc(=O)c2O)c1 (configuration not stated)	8.94%
CCOC(=O)c1cccc(NC(=O)COc2ccc([N+](=O)[O-])cc2)c1	73.8%
CC(=O)Nc1ccc(/C=N/OCC(=O)Nc2ccc(C)cc2)cc1	31.8%
CNC(=O)CO/N=C/c1ccc(N(C)C)cc1	3.3%
CC(=O)Nc1cccc(OCC(=O)Nc2ccc(F)cc2)c1	-6.82%
O=C(COc1ccccc1)Nc1cccc(-c2nnc(-c3ccccc3)o2)c1	15.8%
O=C(COc1ccc(CO)cc1)Nc1ccc(F)cc1	-2.12%
CC(=O)c1cccc(NC(=O)COc2ccccc2)c1	54.2%
CC(C)CNC(=O)c1cccc(NC(=O)COc2cccc([N+](=O)[O-])c2)c1	16.2%
Cn1c(N)c(C(=O)COC(=O)Cc2ccc(Br)cc2)c(=O)n(C)c1=O	3.86%
O=C(Cc1ccc(F)cc1)N1CCC(CC2CC(c3cccc(Br)c3)=NO2)(C(=O)NCC2CCCCC2)CC1 (configuration not stated)	37%
COc1ccc(-n2c(C)c(C)c3c(NCCCO)ncnc32)cc1	-0.92%
COc1ccc(-n2c(CN3CCN(C)CC3)nc3ccc([N+](=O)[O-])cc3c2=O)c(OC)c1	1.89%
COc1ccc(C(=O)CC(=O)C(=O)Nc2c(C)cccc2C)cc1	78.4%
O=C(C1CCN(S(=O)(=O)c2ccc(Br)cc2)CC1)N1CCOCC1	-10.1%
